Measurements reported in PubChem BioAssay (Tox21).
Results filed as inconclusive are left out. A call without a number means that no potency is given here. Unmarked numbers belong to inactive results. Calls of active or inactive are those of the source. The call rests on the fitted dose curve; in most records, active means well fitted curve in the direction sought with a large enough effect in the repeat runs; inconclusive means weak or mixed curves; inactive means no such curve, though single readings can be large; an effect the other way counts as inactive or inconclusive.

Tests used:
[1] = molecular target: Cytochrome P450 2C19 (Homo sapiens) (UniProt P33261); assay: Cytochrome P450 Family 2 Subfamily C Member 19 (CYP2C19) small molecule antagonists: luciferase reporter qHTS assay (AID 1671197); further: nearly all actives have a fitted effect of over 65% in size; further: potency means the concentration at half of the fitted maximal effect; on activity change, negative = inhibition: series mostly up to about 120 µM
Chain of Cytochrome P450 2C19 (Homo sapiens) (P33261 whole entry, looked up): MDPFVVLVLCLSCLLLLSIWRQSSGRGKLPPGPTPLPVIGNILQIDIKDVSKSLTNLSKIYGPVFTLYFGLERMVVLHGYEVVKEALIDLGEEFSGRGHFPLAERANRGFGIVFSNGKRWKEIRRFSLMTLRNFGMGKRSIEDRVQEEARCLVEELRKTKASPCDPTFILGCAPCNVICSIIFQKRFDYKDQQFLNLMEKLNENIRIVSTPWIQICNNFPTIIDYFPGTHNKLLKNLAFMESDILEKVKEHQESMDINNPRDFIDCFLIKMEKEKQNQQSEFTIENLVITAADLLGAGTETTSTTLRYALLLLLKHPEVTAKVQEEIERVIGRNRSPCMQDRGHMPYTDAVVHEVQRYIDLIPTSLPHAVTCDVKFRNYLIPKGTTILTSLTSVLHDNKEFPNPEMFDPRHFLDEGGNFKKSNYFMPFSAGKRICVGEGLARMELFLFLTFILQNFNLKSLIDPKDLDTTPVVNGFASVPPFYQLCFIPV
Method in brief: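 Compounds were tested on CYP2C19 activity via proluciferin conversion to luciferin. The 37C, 1 h reaction followed NADPH addition; detection reagent stopped it.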

[2] = molecular target: Cytochrome P450 2C9 (Homo sapiens) (UniProt P11712); assay: Cytochrome P450 Family 2 Subfamily C Member 9 (CYP2C9) small molecule antagonists: luciferase reporter qHTS assay (AID 1671198); further: nearly all actives have a fitted effect of over 50% in size; further: potency means the concentration at half of the fitted maximal effect; on activity change, negative = inhibition: series mostly up to about 120 µM
Chain of Cytochrome P450 2C9 (Homo sapiens) (P11712 whole entry, looked up): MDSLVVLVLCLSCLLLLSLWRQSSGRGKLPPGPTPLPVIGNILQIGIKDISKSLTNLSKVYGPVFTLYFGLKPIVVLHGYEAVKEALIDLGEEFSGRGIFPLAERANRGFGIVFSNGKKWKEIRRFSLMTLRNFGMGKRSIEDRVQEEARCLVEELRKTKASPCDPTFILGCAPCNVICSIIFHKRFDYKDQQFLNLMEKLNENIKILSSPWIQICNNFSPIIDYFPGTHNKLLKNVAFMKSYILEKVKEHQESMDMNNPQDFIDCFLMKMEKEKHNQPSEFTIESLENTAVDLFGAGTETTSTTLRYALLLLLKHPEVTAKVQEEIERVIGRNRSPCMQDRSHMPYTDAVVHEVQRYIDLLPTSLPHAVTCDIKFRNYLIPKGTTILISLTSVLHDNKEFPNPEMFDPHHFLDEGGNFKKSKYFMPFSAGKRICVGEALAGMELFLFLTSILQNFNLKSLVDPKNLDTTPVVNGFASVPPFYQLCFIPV
Method in brief: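 P450-Glo proluciferin substrate with CYP2C9 enzyme; 10 min RT preincubation, then NADPH regeneration 1 h at 37C; luciferin detection reagent 20 min RT, luminescence in relative luminescence units.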

[3] = molecular target: Voltage-gated inwardly rectifying potassium channel KCNH2 (Homo sapiens) (UniProt Q12809); assay: Human Ether-a-go-go-Related Gene (hERG) channel small molecule antagonists: fluorescence cell-based qHTS assay (AID 1671200);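 further: hERG-expressing U2OS cells given a thallium stimulus after FluxOR II dye loading; series mostly up to about 77 µM; nearly all actives have a fitted effect of over 50% in size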
Chain of Voltage-gated inwardly rectifying potassium channel KCNH2 (Homo sapiens) (Q12809 whole entry, looked up): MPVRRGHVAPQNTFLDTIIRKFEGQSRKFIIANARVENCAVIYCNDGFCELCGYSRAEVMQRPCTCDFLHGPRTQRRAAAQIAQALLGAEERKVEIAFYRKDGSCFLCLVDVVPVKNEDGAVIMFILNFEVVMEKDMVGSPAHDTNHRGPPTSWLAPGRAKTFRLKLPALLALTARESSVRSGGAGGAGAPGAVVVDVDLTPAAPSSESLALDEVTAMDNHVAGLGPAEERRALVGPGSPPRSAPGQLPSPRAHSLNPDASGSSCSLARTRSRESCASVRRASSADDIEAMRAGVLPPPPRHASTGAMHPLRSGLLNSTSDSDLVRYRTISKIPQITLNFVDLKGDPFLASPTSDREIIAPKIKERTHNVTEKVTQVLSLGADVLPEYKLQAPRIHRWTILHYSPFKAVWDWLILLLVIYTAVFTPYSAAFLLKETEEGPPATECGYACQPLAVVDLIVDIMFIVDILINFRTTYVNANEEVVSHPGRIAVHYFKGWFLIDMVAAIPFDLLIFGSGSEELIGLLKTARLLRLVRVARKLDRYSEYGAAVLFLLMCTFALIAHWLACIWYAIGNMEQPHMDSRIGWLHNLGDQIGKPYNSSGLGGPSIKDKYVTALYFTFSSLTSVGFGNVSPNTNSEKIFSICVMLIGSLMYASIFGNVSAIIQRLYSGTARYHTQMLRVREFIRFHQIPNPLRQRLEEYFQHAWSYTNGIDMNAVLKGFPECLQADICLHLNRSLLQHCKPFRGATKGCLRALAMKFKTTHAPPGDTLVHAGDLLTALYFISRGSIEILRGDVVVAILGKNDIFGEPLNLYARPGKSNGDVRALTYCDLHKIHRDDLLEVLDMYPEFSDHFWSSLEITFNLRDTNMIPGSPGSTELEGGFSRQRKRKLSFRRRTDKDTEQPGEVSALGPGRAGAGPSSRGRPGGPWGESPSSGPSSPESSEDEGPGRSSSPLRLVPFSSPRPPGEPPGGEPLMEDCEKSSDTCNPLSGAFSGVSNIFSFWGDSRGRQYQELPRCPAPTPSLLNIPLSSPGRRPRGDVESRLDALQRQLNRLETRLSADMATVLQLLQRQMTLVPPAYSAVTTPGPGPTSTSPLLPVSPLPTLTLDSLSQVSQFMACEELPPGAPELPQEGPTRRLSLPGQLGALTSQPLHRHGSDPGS
Method in brief: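 Read-out: thallium influx as a surrogate for potassium, tracked as fluorescence (480 nm ex/540 nm em) every second for 2 min after Stimulus Buffer addition in dye-loaded hERG-U2OS cells.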

[4] = molecular target: Cytochrome P450 1A2 (Homo sapiens) (UniProt P05177); assay: Cytochrome P450 Family 1 Subfamily A Member 2 (CYP1A2) small molecule antagonists: luciferase reporter qHTS assay (AID 1671199); further: nearly all actives have a fitted effect of over 50% in size; further: potency means the concentration at half of the fitted maximal effect; on activity change, negative = inhibition: series mostly up to about 120 µM
Chain of Cytochrome P450 1A2 (Homo sapiens) (P05177 whole entry, looked up): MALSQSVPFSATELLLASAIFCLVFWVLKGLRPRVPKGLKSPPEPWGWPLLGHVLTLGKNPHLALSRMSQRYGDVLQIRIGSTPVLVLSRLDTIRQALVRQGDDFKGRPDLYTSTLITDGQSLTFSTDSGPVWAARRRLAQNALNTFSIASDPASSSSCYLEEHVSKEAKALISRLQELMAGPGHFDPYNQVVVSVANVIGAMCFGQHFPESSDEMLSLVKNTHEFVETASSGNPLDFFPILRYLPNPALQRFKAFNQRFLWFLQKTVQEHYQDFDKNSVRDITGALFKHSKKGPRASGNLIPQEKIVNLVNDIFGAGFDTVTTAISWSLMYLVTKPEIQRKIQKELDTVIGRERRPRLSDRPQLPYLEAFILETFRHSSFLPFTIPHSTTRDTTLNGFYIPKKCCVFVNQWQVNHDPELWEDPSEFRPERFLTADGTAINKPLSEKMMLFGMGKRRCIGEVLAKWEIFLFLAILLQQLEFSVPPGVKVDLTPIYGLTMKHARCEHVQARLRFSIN
Method in brief: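 Compounds were incubated with CYP1A2 and a luminogenic proluciferin substrate for 10 min at room temperature before the reaction was started with NADPH regeneration solution. After 1 h, detection reagent was added and light output, proportional to CYP activity, was recorded.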

[5] = molecular target: Cytochrome P450 3A4 (Homo sapiens) (UniProt P08684); assay: Cytochrome P450 Family 3 Subfamily A Member 4 (CYP3A4) small molecule antagonists: luciferase reporter qHTS assay (AID 1671201); further: nearly all actives have a fitted effect of over 50% in size; further: potency means the concentration at half of the fitted maximal effect; on activity change, negative = inhibition: series mostly up to about 120 µM
Chain of Cytochrome P450 3A4 (Homo sapiens) (P08684 whole entry, looked up): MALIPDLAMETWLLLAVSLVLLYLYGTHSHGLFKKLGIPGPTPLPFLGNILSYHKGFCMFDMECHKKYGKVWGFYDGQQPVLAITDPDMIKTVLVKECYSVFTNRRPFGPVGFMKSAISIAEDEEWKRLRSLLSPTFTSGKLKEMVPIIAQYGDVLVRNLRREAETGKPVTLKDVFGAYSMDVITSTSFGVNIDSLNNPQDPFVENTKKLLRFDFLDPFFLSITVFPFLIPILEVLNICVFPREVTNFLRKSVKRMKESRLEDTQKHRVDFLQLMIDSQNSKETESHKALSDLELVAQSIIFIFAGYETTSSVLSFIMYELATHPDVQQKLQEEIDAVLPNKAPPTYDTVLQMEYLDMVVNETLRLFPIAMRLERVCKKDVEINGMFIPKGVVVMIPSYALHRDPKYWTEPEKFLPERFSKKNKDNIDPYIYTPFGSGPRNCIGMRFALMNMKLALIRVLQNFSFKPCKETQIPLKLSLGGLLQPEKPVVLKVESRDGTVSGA
Method in brief: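 Luminescent readout (RLU) proportional to CYP3A4 activity, from luciferin generated off a proluciferin substrate. Enzyme–substrate mix plus compound 10 min at room temp, NADPH regeneration 1 h, detection reagent 20 min.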

Question: Which Potency [1] does the source give for `C/C=C/C(=O)CC` here?
Answer: The Potency was “inactive”.

Question: And the activity change, negative = inhibition [2]?
Answer: Its activity change, negative = inhibition is -11% [at 23.6 µM].

Question: What about the activity change, negative = inhibition [3] of the same molecule?
Answer: Its activity change, negative = inhibition is 2.39% [at 15.8 µM].

Question: For `CCCCC`, which Potency [1] is on record?
Answer: Its Potency is “inactive”.

Question: What about the Potency [2] of the same molecule?
Answer: Its Potency is “inactive”.

Question: What about the Potency [4] of the same molecule?
Answer: The Potency was 78.4 µM (active).

Question: And the Potency [5]?
Answer: Its Potency is “inactive”.

Question: `Nc1ncn([C@H]2C[C@H](O)[C@@H](CO)O2)c(=O)n1` was tested. Which Potency [1] did it give?
Answer: Its Potency is “inactive”.

Question: And the Potency [2]?
Answer: The Potency was “inactive”.

Question: And the Potency [4]?
Answer: The Potency was “inactive”.

Question: What about the Potency [5] of the same molecule?
Answer: Its Potency is “inactive”.

Question: What does the source list for `CC[N+]1(CC)CCC(=C(c2ccccc2)c2ccccc2)C1C` (stereo not drawn)?
Answer: Potency [1]: inactive; Potency [2]: inactive; Potency [4]: inactive; Potency [5]: inactive

Question: How did the Potency [1] turn out when `Cc1cccc(C)c1NC(=O)CN(CC(=O)O)CC(=O)O` was run?
Answer: Its Potency is “inactive”.

Question: What about the Potency [2] of the same molecule?
Answer: Its Potency is “inactive”.

Question: What about the Potency [3] of the same molecule?
Answer: The Potency was “inactive”.

Question: What about the Potency [5] of the same molecule?
Answer: Its Potency is “inactive”.

Question: Which results are given for `CCc1cc(C2=C(C(=O)O)N(c3ccccc3C(F)(F)F)S(=O)(=O)c3ccccc32)cc2c1OCO2`?
Answer: Potency [1]: 78.7 µM (active); Potency [2]: 11.1 µM (active); Potency [4]: inactive; Potency [5]: 2.79 µM (active)

Question: With `CCOCC(O)COc1ccc(NC(=O)CC[S+](C)C)cc1` (stereo not drawn) as the molecule, how does the Potency [1] read?
Answer: The Potency was “inactive”.

Question: And the Potency [2]?
Answer: The Potency was “inactive”.

Question: What about the Potency [3] of the same molecule?
Answer: The Potency was “inactive”.

Question: What about the Potency [5] of the same molecule?
Answer: Its Potency is “inactive”.

Question: What does the source list for `C1CCCNCCC1`?
Answer: Potency [1]: inactive; Potency [2]: inactive; Potency [4]: inactive; Potency [5]: inactive

Question: What does the source list for `CC/C=C\CCOC(=O)CC`?
Answer: Potency [1]: inactive; Potency [2]: inactive; Potency [4]: inactive; Potency [5]: inactive

Question: How did the Potency [1] turn out when `CC1=CCCC(C)(C)C12CCC(C)O2` (stereo not drawn) was run?
Answer: Its Potency is “inactive”.

Question: What about the Potency [2] of the same molecule?
Answer: Its Potency is 79.6 µM (active).

Question: And the Potency [3]?
Answer: The Potency was “inactive”.

Question: And the Potency [5]?
Answer: Its Potency is 79.6 µM (active).

Question: What does the source list for `CCN(CC)CCNC(=O)c1cc(Br)c(N)cc1OC`?
Answer: Potency [1]: inactive; Potency [2]: inactive; Potency [5]: inactive

Question: How did the Potency [1] turn out when `NCc1ccccc1Sc1ccccc1CO` was run?
Answer: The Potency was 21.9 µM (active).

Question: What about the Potency [2] of the same molecule?
Answer: Its Potency is 9.77 µM (active).

Question: What about the Potency [3] of the same molecule?
Answer: The Potency was “inactive”.

Question: `CCOC(=O)c1cccnc1` was tested. Which Potency [1] did it give?
Answer: The Potency was “inactive”.

Question: And the Potency [2]?
Answer: The Potency was “inactive”.

Question: And the Potency [3]?
Answer: The Potency was “inactive”.

Question: And the Potency [5]?
Answer: The Potency was “inactive”.

Question: How did the Potency [1] turn out when `C=CC(=O)OCCOCCOCCOCCOC(=O)C=C` was run?
Answer: Its Potency is “inactive”.

Question: What about the Potency [2] of the same molecule?
Answer: The Potency was “inactive”.

Question: What about the Potency [3] of the same molecule?
Answer: The Potency was “inactive”.

Question: How did the Potency [1] turn out when `CCCCCCCN` was run?
Answer: The Potency was “inactive”.

Question: What about the Potency [2] of the same molecule?
Answer: Its Potency is “inactive”.

Question: What about the Potency [5] of the same molecule?
Answer: The Potency was “inactive”.

Question: Which results are given for `CN(C)CCN(Cc1ccsc1)c1ccccn1`?
Answer: Potency [1]: inactive; Potency [2]: inactive; Potency [4]: inactive; Potency [5]: inactive

Question: How did the Potency [1] turn out when `CN1C[C@H]2c3ccccc3Oc3ccc(Cl)cc3[C@@H]2C1` was run?
Answer: The Potency was “inactive”.

Question: And the Potency [2]?
Answer: Its Potency is “inactive”.

Question: And the Potency [4]?
Answer: Its Potency is 7.76 µM (active).

Question: What about the Potency [5] of the same molecule?
Answer: Its Potency is “inactive”.
